Assay outcomes deposited in PubChem BioAssay by National Center for Advancing Translational Sciences (NCATS).
Shown is part of a subset that was picked to be rich in hits.
SARS PLpro yeast – inhibitors of SARS-CoV papain-like protease in yeast; S. cerevisiae expressing SARS-CoV PLpro, growth rescue; Potency, µM (doses to about 32.9 µM), without a hit: top-dose activity, positive = growth rescue, actives largely listed as activators; hit rate 0.19% among 330,000; also: potency is read from the fitted curve at half-maximal effect; 0% is about no effect; nearly all actives have a fitted effect of over 55% in size
TbPYK inhibitor – inhibitors of Trypanosoma brucei pyruvate kinase; TbPYK enzyme, Kinase-Glo Plus ATP luminescence, 45 min; Potency, µM (titrated, usually from 76.8 µM), for the others: at the top dose activity, negative = inhibition, actives largely listed as inhibitors; hit rate 0.12% among 410,000; AID 624173; active = well fitted curve in the direction sought with a large enough effect; inconclusive = small, poorly fitted or top-dose-only effect, or another doubt; inactive = no such curve, though single readings can be large; an effect the other way counts as inactive or inconclusive; also: potency is read from the fitted curve at half-maximal effect; % is scaled to controls: 0 for no effect and ±100 for the full control effect; nearly all actives have a fitted effect of over 50% in size
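TbPYK + substrate in 50 mM TEA pH 7.2, 100 mM KCl, 10 mM MgCl2, 0.05% BSA, 0.01% Tween-20; cpd pinned; ADP 130 uM final; 45 min RT; Kinase-Glo Plus 10 min; luminescence endpoint.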
LmPK inh – inhibitors of Leishmania mexicana pyruvate kinase. Q27686. purified LmPK, Kinase-Glo ATP luminescence, 1 h. Potency, µM (highest dose often 57.5 µM), for the others: top-dose activity change, negative = inhibition, usual class: inhibitors. hit rate 0.37% among 290,000. AID 1721; active = well fitted curve in the direction sought with a large enough effect; inconclusive = small, poorly fitted or top-dose-only effect, or another doubt; inactive = no such curve, though single readings can be large; an effect the other way counts as inactive or inconclusive; also: potency is read from the fitted curve at half-maximal effect; % is scaled to controls: 0 for no effect and ±100 for the full control effect
Target sequence (Q27686 whole entry, looked up): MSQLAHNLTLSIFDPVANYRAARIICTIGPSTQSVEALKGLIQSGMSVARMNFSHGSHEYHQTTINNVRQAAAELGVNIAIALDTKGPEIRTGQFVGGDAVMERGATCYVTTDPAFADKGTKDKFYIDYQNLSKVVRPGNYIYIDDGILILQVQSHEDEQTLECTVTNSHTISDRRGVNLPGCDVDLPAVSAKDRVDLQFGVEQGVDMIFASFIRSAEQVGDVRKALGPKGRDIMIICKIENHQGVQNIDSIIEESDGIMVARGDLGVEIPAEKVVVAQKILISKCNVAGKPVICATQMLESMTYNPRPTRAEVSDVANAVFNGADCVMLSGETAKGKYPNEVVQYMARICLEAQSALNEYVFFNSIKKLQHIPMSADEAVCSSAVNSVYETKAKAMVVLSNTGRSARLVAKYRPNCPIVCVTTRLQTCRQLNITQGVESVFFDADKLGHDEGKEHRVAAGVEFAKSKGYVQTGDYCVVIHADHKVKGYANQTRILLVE
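Purified LmPK (0.1 nM) converted ADP (0.1 mM) to ATP with PEP (0.5 mM) in imidazole buffer pH 7.2 with KCl and MgCl2, 1 h at room temperature. ATP was read by Kinase-Glo luminescence; data normalized to uninhibited and no-enzyme controls.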
CHX counter – counter-screen for Shiga toxin inhibitors: cycloheximide protein synthesis inhibition; cell reporter, cycloheximide protein synthesis inhibition counterscreen; max response, %; hit rate 12% among 300,000; AID 2314; in the data active = max response mostly above about 13%, no sharp cut-off; inactive = mostly below about 14%; also: read at 38.3 µM for the half of the compounds with a filed dose; 0% is about no effect
Shiga inhibitor – Shiga toxin inhibition | hit rate 9.2% among 290,000 | inhibition, % at 38.7 µM | Vero cells, Shiga toxin protein synthesis inhibition reporter; in the data active = inhibition mostly above about 28%, no sharp cut-off; inactive = mostly below about 43%; also: 0% is about no effect
NS1 function inh – influenza NS1 inhibition; Potency, µM (titrated, usually from 46.1 µM), for the others: top-dose activity, positive = more growth; hit rate 0.4% among 270,000; AID 2326; also: potency is read from the fitted curve at half-maximal effect; actives are rising curves; nearly all actives have a fitted effect of over 50% in size
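Compounds were scored for reversing the slow growth caused by influenza A NS1 in S. cerevisiae, measured by optical density at 600 nm. Assay medium contained 2% galactose at pH 6.0; NS1-free yeast of the same strain were the positive control.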
The depositor's hits bear a star; i = inactive; ? = inconclusive; . = not tested or not shown; + = active, no number; [ ] = another dose, or the depositor's remark. Unless noted, calls follow the shape of the full dose curve.

SMILES	SARS PLpro yeast	TbPYK inhibitor	LmPK inh	CHX counter	Shiga inhibitor	NS1 function inh
CN(C)C(CNC(=O)c1ccc(C(F)(F)F)cc1)c1ccco1 (centres undefined)	1%	-7%	-7%	17*	17	13%
COc1ccc2c(CCNC(=O)c3ccco3)c[nH]c2c1	-8%	-6%	1%	49*	63*	-8%
CCc1ccc(NC(=O)C(C)OC(=O)Cn2[nH]c(=O)c3ccccc3c2=O)cc1 (centres undefined)	.	3%	.	.	.	.
CN(C)S(=O)(=O)c1cccc(NC(=O)c2ccc(NS(=O)(=O)c3cccs3)cc2)c1	1%	-1%	.	.	.	.
O=C(N/N=C/c1ccco1)c1ccc(Br)o1	0%	4%	-11%	25*	67*	-13%
O=C(N=C1N=C2C=CC=CN2Cc2ccccc21)c1ccc(S(=O)(=O)N2CCCC2)cc1	-1%	-5%	-8%	55*	97*	6%
Cc1ccccc1CN1CCC(n2nccc2NC(=O)c2ccc3c(c2)OCO3)CC1	-1%	-7%	-7%	21	34*	4%
CCOC(=O)c1[nH]c(C)c(C(=O)OCc2ccccc2F)c1C	6%	0%	1%	12*	25	11%
Cc1ccc(OC(=O)c2snnc2C)cc1C	.	-3%	.	.	.	.
CCOc1ccc(/C=C/C(=O)Nc2ccccc2C(F)(F)F)cc1	4%	38%	-3%	36*	38*	-4%
COc1ccc(NC(=O)C(=O)NCC(c2cccnc2)N2CCc3ccccc3C2)cc1 (centres undefined)	.	1%	.	.	.	.
COc1cc2[nH]c(C(=O)N3CCc4ccccc43)cc2c(OC)c1OC	-1%	3%	2%	30*	47*	-1%
Cc1nc2ccc(NC(=O)c3ccc(Cl)s3)cc2s1	-2%	1%	8%	15	77*	5%
CCOc1ccc(CNc2ccc3c(c2)ncn3C)cc1	-11%	-5%	1%	35*	38*	-7%
Cc1ccc(NC(=O)CSCc2cnn(-c3ccccc3)c2-n2cccc2)c(Cl)c1	.	4%	.	.	.	.
CCC(C(=O)NC1CCCCC1)N(Cc1cccs1)C(=O)CCC(=O)Nc1cc(C)on1 (centres undefined)	-2%	0%	0%	-4	-4	6%
COc1ccc2nc(NCc3ccccc3)[nH]c2c1	6%	-7%	0%	24*	86	5%
Brc1ccc(CSc2nnc(-c3ccco3)o2)cc1	-36%	8%	-1%	63*	69*	-33%
CCCC(=O)N1CCCC(c2nc(-c3cccc(OC)c3)no2)C1 (centres undefined)	-1%	-4%	-17%	32*	77*	-3%
Cc1cc(C)c(/C=C/c2onc(C)c2S(=O)(=O)N2CCC(C(=O)Nc3ccc(Cl)c(C(F)(F)F)c3)CC2)c(C)c1	.	-5%	.	.	.	.
COc1cccc(C(=O)CC(C(=O)O)c2ccc(F)cc2)c1 (centres undefined)	0%	1%	1%	5	20	.
Cc1ccc(C(=O)NC(=S)Nc2ccc3[nH]c(=O)[nH]c3c2)c(C)c1	1%	-22%	2%	-2	-2	-1%
Cc1cc(N/N=C/c2ccc(F)cc2)nc(NCc2ccccc2)n1	-2%	0%	-8%	22*	46*	-45%
CSCC[C@H](NC(=O)CNC(=O)CNC(=O)[C@H](CO)NC(=O)[C@H](CCCNC(=N)N)NC(=O)[C@H](CO)NC(=O)[C@H](CC(C)C)NC(=O)[C@H](CC(C)C)NC(=O)CNC(=O)[C@H](C)NC(=O)[C@H](CC(C)C)NC(=O)[C@H](CCCNC(=N)N)NC(=O)[C@H](Cc1cnc[nH]1)NC(=O)[C@@H](NC(=O)[C@@H](N)C(C)C)[C@@H](C)O)C(=O)N[C@H](C(=O)N[C@@H](CCCCN)C(=O)N[C@@H](CO)C(=O)N[C@@H](CC(N)=O)C(=O)N[C@@H](Cc1ccccc1)C(=O)N[C@H](C(=O)N1CCC[C@H]1C(=O)N[C@H](C(=O)N[C@@H](CC(N)=O)C(=O)N[C@H](C(=O)NCC(=O)N[C@@H](CO)C(=O)N[C@@H](CCCCN)C(=O)N[C@@H](C)C(=O)N[C@@H](Cc1ccccc1)C(N)=O)C(C)C)[C@@H](C)O)C(C)C)C(C)C	.	.	.	-4	8	.
O=C(Nc1nc2c(Cl)ccc(Cl)c2s1)C1CC1	5%	0%	-4%	1	5	-9%
SMILES	SARS PLpro yeast	TbPYK inhibitor	LmPK inh	CHX counter	Shiga inhibitor	NS1 function inh
COc1nc(NCCc2ccc(OC)c(OC)c2)nc(Nc2ccccc2)n1	-1%	-2%	8%	54*	.	-31%
CC1CCCC(C)N1/N=C/c1ccc(O)c(O)c1 (centres undefined)	5%	-4%	?	1	17	2%
COC(=O)c1c(C)[nH]c(C(=O)OCc2ccc(F)cc2)c1C	-2%	-23%	4%	78*	134*	-1%
Clc1ccc(OCc2nnc(-c3ccccc3Br)o2)c(Cl)c1	11%	-2%	6%	39*	83*	-28%
CCOc1ccc(Br)cc1S(=O)(=O)NCCN1CCCC1	-2%	-2%	-3%	-1	7	-4%
N#Cc1ccc2c(c1)C[C@]1(c3ccsc3)OC3=C(C(=O)OC4(CCCCC4)C3)C2O1	8%[6.58 µM]	.	-2%[11.5 µM]	9	i	?
O=Cc1cn(-c2ccccc2)nc1-c1ccc(F)cc1	4%	1%	1%	+	16	-4%
Cc1ccc(CNC(=O)C2CC(c3cccc([N+](=O)[O-])c3)=NO2)cc1 (centres undefined)	1%	-3%	1%	13	13	-7%
CCCCN1C(=O)CN(C2CCCCC2)C(=O)C1c1ccc(OC(C)C)c(OC)c1 (centres undefined)	.	3%	.	.	.	.
Cc1nc2c3cnn(-c4ccc(C)c(C)c4)c3ncn2n1	4%	-7%	-14%	29*	70*	-2%
O=[N+]([O-])c1ccc(/C=N/N2CCCCC2)cc1	-4%	1%	-1%	34*	128*	3%
O=C(CN(Cc1ccccc1Cl)C(=O)c1csnn1)NC1CCCC1	3%	2%	0%	-9	19	1%
O=C(COc1ccccc1Cl)NC(=O)NC1CCCC1	10%	0%	1%	26*	26	-34%
OCc1nc2ccccc2n1CCCOc1ccccc1	0%	-2%	2%	30*	35*	-3%
N#C/C(=N\Nc1ccc([N+](=O)[O-])cc1)C(=N)N1CCOCC1	-1%	1%	-1%	46*	69*	-6%
CCCCCSc1nnc(-c2cc(Br)ccc2N)c(=O)[nH]1	-11%	-6%	-3%	-3	-27	-77%
Cc1ccc(C(=O)n2c(-c3ccccc3)cnc2SCC(=O)Nc2ccc(C)cc2C)cc1	-3%	0%	-2%	-2	48*	13%
CCOc1ccc(-n2c(SCC(=O)Nc3cc(C)on3)nc3c(c2=O)SCC3)cc1	0%	1%	0%	-2	19	16%
O=C(Nc1nccs1)c1ccc(-c2ccc(F)cc2)o1	-1%	-1%	-3%	41*	95*	0%
O=C(COC(=O)c1ccc(Cl)s1)c1cc2ccccc2o1	4%	-6%	5%	19	-20	-4%
Cc1nc2nc(NC(=O)c3ccc(C(C)(C)C)cc3)[nH]n2c(=O)c1C	.	-1%	.	.	.	.
CC(NC(=O)c1cnc2ccccc2n1)c1ccccc1 (centres undefined)	-2%	2%	-1%	23*	41	-3%
Cc1cc(OCC(=O)NNC(=S)NCC2CCCO2)cc(C)c1Cl (centres undefined)	-8%	?	-3%	17*	33	28%
CC(C)C(=O)Nc1ccccc1C(=O)OCC(=O)c1ccc2c(c1)OCCO2	22%	12%	0%	38*	64*	-12%
COc1ccccc1OCCNC(=O)CN1C(=O)NC2(CCCC2)C1=O	-3%	-6%	.	.	.	.
O=C(O)Cn1c(=O)c2c3c(sc2n(Cc2ccc(Cl)cc2Cl)c1=O)CCCC3	1%	1%	5%	-3	-10	10%
Cc1ccc(F)c(S(=O)(=O)NC(=O)C2(C)CCN2C(=O)c2cccc3ccccc23)c1 (centres undefined)	.	-1%	.	.	.	.
CN(C(=O)COC(=O)c1ccc(C(C)(C)C)cc1)C1CCS(=O)(=O)C1 (centres undefined)	1%	-3%	.	.	.	.
COc1ccccc1C1(O)CCN(CCCn2c3ccccc3c3ccccc32)CC1	.	.	.	-17	-28	.
